# This is a sample that favours compounds with a hit; in the whole collection about 2.3% have one here.
# ANO1 block = mouse TMEM16A channel inhibition, primary screen; Q8BHY3; HEK293 TMEM16A/YFP iodide influx fluorescence, ionomycin; normalized B-score (activity score, 25-100; higher = stronger inhibition) at 10 µM; 310,000 compounds, 1.2% hits;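 active = ratio plate-corrected score three or more library SD toward inhibition, starting fluorescence score within five deviations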;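 note: score derived from kinetic fluorescence span divided by baseline fluorescence per well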
# TMEM16A act = activates or potentiates the mouse TMEM16A chloride channel. Q8BHY3. 340,000 compounds, 0.3% hits. B-score at 10 µM. AID 623877. HEK293 TMEM16A/YFP-H148Q/I152L, iodide quench fluorescence; hits give low values;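 active = fluorescence-ratio B-score plate-corrected deviation score at least 3 library SD below zero, with starting fluorescence score within 5 deviations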;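 note: channel opened by trigger with iodide after compound preincubation; score built on the fluorescence ratio of max minus min over baseline; more negative score means more quench and so TMEM16A activation or potentiation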
# CHT block = human CHT choline transport inhibition; CHT-expressing cells, membrane potential dye, choline response; hits give low values; 310,000 compounds, 0.86% hits; B-score at 10 µM; Q9GZV3; AID 488975;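 active = B-score over 3 SD under the library average, and starting fluorescence ratio not unusually high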;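 note: choline stimulus applied at its EC90 after an EC20 pre-addition; B-score computed on integrated fluorescence ratio after choline addition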
# CHT allo act = allosterically activates the human high affinity choline transporter | CHT-expressing cells, membrane potential dye, choline EC20; hits give high values; LV-AA mutant CHT in HEK293 cells | B-score at 10 µM | 310,000 compounds, 0.49% hits | AID 488977;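 active = initial fluorescence not abnormally high and integrated response B-score, plate-corrected, over 3 SD above library mean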
# TMEM16A reconf = TMEM16A (mouse) chloride channel inhibition, re-confirmation; AID 652189; HEK293 TMEM16A/YFP-H148Q, iodide quench fluorescence; ionomycin added to raise cell calcium; 2,300 compounds, 39% hits; inhibition, % at 10 µM; shares compounds with ANO1 block;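 active = mean duplicate percent inhibition, scaled so buffer wells are 0 and the reference blocker 100, over three buffer SD above buffer mean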
# TMEM16A Ca cntr = counter-screen for TMEM16A inhibitors: effect on calcium mobilization; shares compounds with ANO1 block; TMEM16A/YFP HEK293, Fluo4 calcium mobilization; calcium response (% of ionomycin), % at 10 µM; 2,300 compounds, 2% hits;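 active = duplicate-averaged calcium signal over 20% of the ionomycin maximum, relative to buffer baseline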;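 note: each well's signal is peak minus trough fluorescence divided by its pre-addition baseline; 0% = buffer wells and 100% = ionomycin wells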
# Parental YFP cnt = acts in parental YFP-HEK293 cells lacking TMEM16A, counter-screen | iodide YFP quench, ionomycin | 2,300 tested, under 10 active | shares compounds with ANO1 block | AID 652233 | YFP ratio F(max-min)/F0 at 10 µM;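 active = yellow fluorescent protein signal ratio exceeding the buffer control mean by over 5 SD of those controls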;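 note: ratio is mean of duplicate wells from kinetic YFP trace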
# ClC-1 rat inh = selectivity of TMEM16A inhibitors: inhibition of rat ClC-1 chloride channel | shares compounds with ANO1 block | CHO ClC-1-YFP, iodide influx fluorescence quench; iodide control reads 0, buffer control 100 | ratio percent, % at 10 µM | 2,300 tested, under 10 active | AID 652236;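 active = duplicate-mean ratio percent above the mean of iodide-only control wells, which defines zero, plus 5 of their SD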;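 note: higher percent means stronger block of ClC-1 iodide influx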
# * = called active by the depositor; i = inactive; x = no result shown.
SMILES,ANO1 block,TMEM16A act,CHT block,CHT allo act,TMEM16A reconf,TMEM16A Ca cntr,Parental YFP cnt,ClC-1 rat inh
CCc1cc2cc3c(cc2nc1SCC(=O)OC(C)C)OCO3,100*,i,i,i,i,i,-0.997,-15.5
CCc1nc(N2CCN(C(=O)c3ccco3)CC2)c2c3c(sc2n1)CCCC3,i,i,i,i,x,x,x,x
CCOc1ccc(CNC(=O)CCS(=O)(=O)c2ccc3c(c2)NC(=O)CO3)cc1OC,i,i,i,i,x,x,x,x
COc1cc(C(=O)N2CCN(c3ncnc4sc(C)c(C)c34)CC2)cc(OC)c1OC,25*,i,i,i,i,i,-1.01,-15.0
COc1cccc(-c2cc(C(=O)Nc3cc(C)on3)no2)c1,i,i,i,i,i,i,-1.05,-7.0
COC(=O)c1ccc(CNC(=O)c2ccc(S(=O)(=O)N(C)c3ccccc3OC)cc2)cc1,x,i,x,x,x,x,x,x
COc1ccc(/C=N/Nc2ccc(C(=O)O)cc2)c(OC)c1OC,i,i,i,i,x,x,x,x
Cc1ccc2c(c1)C1CN(C)CCC1N2C(=O)c1ccccc1NS(=O)(=O)c1ccc(F)cc1 (stereo not given),i,i,i,i,x,x,x,x
CCOC(=O)C1=C(COC(=O)CCOc2ccccc2)NC(=O)NC1C (stereo not given),x,i,x,x,x,x,x,x
CC1(c2ccc(OC(F)F)cc2)NC(=O)N(CC(=O)Nc2ccc(F)cc2)C1=O (stereo not given),i,i,i,i,x,x,x,x
COc1ccc(-c2cc(C(F)(F)F)nc(SCCC(=O)N3CCCC3)n2)cc1,100*,i,i,i,i,i,-1.26,-16.0
COC(=O)c1ccc(CSc2nnnn2-c2ccccc2)o1,100*,i,i,i,i,i,-0.913,-2.5
CCCSc1oc(-c2ccco2)nc1S(=O)(=O)c1ccc(C)cc1,25*,i,i,i,i,i,-1.03,-10.0
CCCCOC(=O)Nc1nnc(COc2ccccc2)s1,25*,i,i,i,i,i,-0.825,-15.5
Cc1ccc(-n2cc(CN3CCNC(=O)CC3)c(-c3cccc(C)c3)n2)cc1,i,i,i,i,x,x,x,x
COc1ccc(S(=O)(=O)N2CCCCCC2)cc1C(=O)N(C)Cc1c(F)cccc1Cl,x,i,x,x,x,x,x,x
Cc1nc(C)c(-c2csc(Nc3ccccn3)n2)s1,25*,i,i,i,28.5%*,i,-1.12,-5.5
CC1CCCCN1C(=O)COC(=O)C1CCN(S(=O)(=O)c2ccc3c(c2)OCCO3)CC1 (stereo not given),i,i,i,i,x,x,x,x
Cc1sc2ncnc(N3CCN(S(=O)(=O)c4ccc(F)cc4)CC3)c2c1C,100*,i,i,i,i,i,-0.985,-10.5
Cc1ccc(-c2ccc(S(=O)(=O)N3CCN(C)CC3)cc2)cc1,100*,i,i,i,i,i,-0.847,-10.0
COc1ccccc1N1CCN(Cc2nc(-c3ccc(F)cc3)oc2C)CC1,i,i,i,i,x,x,x,x
Cc1cc(=O)oc2cc(OCC(O)CN3CCc4ccccc4C3)ccc12 (stereo not given),25*,i,i,i,i,i,-1.28,-8.0
CN(CC(=O)Nc1ccc(Cl)c(C(F)(F)F)c1)C(=O)c1cnccn1,x,i,x,x,x,x,x,x
Cc1ccc(C2=NS(=O)(=O)N(C)C(C(=O)Nc3ccc4c(c3)OCO4)=C2)cc1,25*,i,i,i,i,i,-0.979,-25.5
CCCOc1ccc(C(=O)NNC(=S)NC(C)=O)cc1,i,i,i,i,x,x,x,x
O=C(CCc1nc2ccccc2n1-c1ccccc1)NCCO,i,i,i,i,x,x,x,x
Cc1nc2ccc(N=NC3=C(O)CCCC3=O)cc2s1,i,i,i,i,i,i,-1.13,-8.0

# Screens as filed in PubChem.
